These compounds were tested on E18 rat cortical neuron-glia co-culture (assay: myelination (MBP fiber length per Olig2+ nucleus), % of 1 µM DAPT response (DMSO = 0) (% of DAPT); higher = more myelination, active = 50 or more). Conditions: 1 µM; treatment time: 8 days (DIV5-DIV13).
How it was run: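 Myelination, expressed as continuous straight MBP fiber length per Olig2+ nucleus, was normalised to 0.1 % DMSO as 0 and a 1 µM positive control as 100. The cultures were primary E18 rat cortical co-cultures dissociated with papain and plated at 20,000 cells/well on poly-d-lysine/laminin-coated 96-well plates. They received library compounds at 1 or 5 µM in myelination medium between DIV5 and DIV13. Analysis covered four 10X fields per well in duplicate wells after 4 % paraformaldehyde fixation and immunostaining for MBP and Olig2 with DAPI.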

myelination, inactive:
Clc1ccc(CO/N=C(\Cn2ccnc2)c2ccc(Cl)cc2Cl)c(Cl)c1 [Oxiconazole] -25.1
CN(C)CCOC(c1ccc(Cl)cc1)c1ccccn1 (stereo unspecified) [Carbinoxamine] 3.25
CCc1c(C)[nH]c2c1C(=O)C(CN1CCOCC1)CC2 (stereo unspecified) [Molindone] -21
NS(=O)(=O)c1cc2c(cc1C(F)(F)F)NC(Cc1ccccc1)NS2(=O)=O (stereo unspecified) [Bendroflumethiazide] -24.6
Cc1cccc(Nc2ccncc2S(=O)(=O)NC(=O)NC(C)C)c1 [Torsemide] -11.6
NC(=O)c1ncn([C@@H]2O[C@H](CO)[C@@H](O)[C@H]2O)n1 [Ribavirin] 3.44
O=C(O)c1cc(=O)c2c(OCC(O)COc3cccc4oc(C(=O)O)cc(=O)c34)cccc2o1 [Cromolyn Sodium] -7.17
CC(C(O)c1ccc(O)cc1)N1CCC(Cc2ccccc2)CC1 (stereo unspecified) [Ifenprodil] -70.3
CC[C@H]1OC(=O)[C@H](C)C(=O)[C@H](C)[C@@H](O[C@@H]2O[C@H](C)C[C@H](N(C)C)[C@H]2O)[C@](C)(OC)C[C@@H](C)C(=O)[C@H](C)[C@H]2N(CCCCn3cnc(-c4cccnc4)c3)C(=O)O[C@]12C [Telithromycin] -3.78
COc1cc(/C=C/c2ccc(O)cc2)cc(OC)c1 [Pterostilbene] -13.8
CN(C)C(=O)C(CCN1CCC(O)(c2ccc(Cl)cc2)CC1)(c1ccccc1)c1ccccc1 [Loperamide] -10.1

— the supplement of paper PMC4840960
